In the library only some 3.5% were active in any assay of this set; here they are far more common.
MITF primary: human MITF inhibition, primary screen | O75030 | AlphaScreen MITF homodimerization, bead proximity signal | inhibition, % at 2.6 µM | actives 0.91% (n = 650,000) | AID 1259374; in the data active means inhibition above about 50%
TEAD-YAP inh: TEAD-YAP interaction inhibition | HEK-TIYL cells, TEAD-Gal4/YAP UAS-luciferase luminescence | inhibition, % at 9.12 µM | actives 1.4% (n = 640,000); in the data active means inhibition above about 32%
FBW7 act: activators of human E3 ligase FBW7; Q969H0; AlphaScreen FBW7–phospho-cyclin E peptide binding, activator screen; normalized activity (activation), % at 26.1 µM; actives 0.13% (n = 650,000); AID 1259310; in the data active means normalized activity above about 1.9%;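 further: purified mutant Fbw7 with reduced substrate affinity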
GPR151 activ: human GPR151 activation; Q8TDV0; PathHunter beta-arrestin GPR151 cells, luminescence; activation, % at 11.2 µM; actives 1% (n = 650,000); AID 1508602; in the data active means activation above about 4.9%
Target sequence (Q8TDV0 whole entry, looked up): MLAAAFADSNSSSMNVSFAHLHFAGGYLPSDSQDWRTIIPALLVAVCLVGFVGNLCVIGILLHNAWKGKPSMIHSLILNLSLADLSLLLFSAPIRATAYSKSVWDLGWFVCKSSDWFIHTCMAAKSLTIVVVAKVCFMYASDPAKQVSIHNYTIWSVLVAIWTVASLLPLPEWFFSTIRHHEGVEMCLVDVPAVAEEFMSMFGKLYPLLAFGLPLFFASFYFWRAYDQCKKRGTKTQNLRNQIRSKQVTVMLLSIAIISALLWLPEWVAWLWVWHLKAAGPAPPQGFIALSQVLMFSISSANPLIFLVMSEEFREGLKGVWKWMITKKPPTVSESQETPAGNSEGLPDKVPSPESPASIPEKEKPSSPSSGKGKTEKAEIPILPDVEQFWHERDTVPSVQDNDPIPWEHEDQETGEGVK
MITF inh conf: confirmation of human MITF inhibitors | AID 1259372 | inhibition, % at 2.6 µM | actives 16% (n = 4,700) | shares compounds with MITF primary | AlphaScreen MITF homodimerization, biotin/His-MITF beads;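 active means inhibition above a cutoff derived from the DMSO control wells, cut at about 28% in these data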;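 further: inhibitors lower the bead chemiluminescence by keeping MITF from dimerizing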
AS interf DR: counter-screen: compounds optically interfering with AlphaScreen; shares compounds with MITF primary; AlphaScreen optical interference counterscreen, cell-free; IC50, µM; actives 6% (n = 480); AID 1259373; call rule not given here
AlphaScreen intf2: counter-screen: compounds optically interfering with AlphaScreen; shares compounds with MITF primary; LysRS AlphaScreen counterscreen, signal interference, triplicate; inhibition, % at 2.6 µM; actives 7.6% (n = 4,700);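 active means inhibition above a cutoff derived from the DMSO control wells, cut at about 30% in these data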
Of the large screens only hits and unclear results are named; the others gave an inactive call (follow-up assays come after a bar, where shown).

COC(=O)c1ccc(NC(=O)CN2CCN(CC#N)CC2)cc1	MITF primary 71.0 | MITF inh conf inactive | AlphaScreen intf2 inactive
CC(=O)Nc1ccc(Nc2ccnc(NCc3cccnc3)n2)cc1	none
CCOC(=O)CC(=O)CSc1nn2c(=O)c(C)nnc2s1	MITF primary 53.2 | MITF inh conf inactive | AlphaScreen intf2 36.7
Cc1cccc(CN2CCN(c3ncccn3)CC2)c1	MITF primary 54 | MITF inh conf inactive | AlphaScreen intf2 inactive
O=C(C1CCCN(Cc2cccc([N+](=O)[O-])c2)C1)N1CCCCCC1 (centres undefined)	MITF primary 69 | MITF inh conf inactive | AlphaScreen intf2 inactive
O=C(CC1S/C(=N/N=C2\CSC(=O)N2)NC1=O)Nc1ccc(F)cc1 (centres undefined)	MITF primary 61 | MITF inh conf 49 | AlphaScreen intf2 99
CCSc1nc2c(cnn2-c2ccc(F)cc2)c(=O)[nH]1	none
CC(=O)N1CCN(c2ccc(NC(=O)c3ccccc3)cc2)CC1	none
COc1ccc(C(=O)/C=C/c2cccc(F)c2)cc1	none
O=C(N/N=C\c1ccccn1)c1ccccn1	MITF primary 54.2 | MITF inh conf 27.9 | AlphaScreen intf2 82.4
COc1cccc(OC)c1C(=O)N1CCN(Cc2ccccc2C)CC1	MITF primary 71 | MITF inh conf inactive | AlphaScreen intf2 inactive
CCN1CCN(CCOc2cccc(Oc3ccccc3)c2)CC1	MITF primary 74 | MITF inh conf inactive | AlphaScreen intf2 inactive
CCN(CC)c1ccc(NC(=O)COc2cccc(C)c2)cc1	none
Fc1cccc(CNCc2cc3cc4c(cc3nc2N2CCCC2)OCO4)c1	none
O=C(CNCC1CCCCC1)Nc1ccccc1N1CCOCC1	MITF primary 66 | MITF inh conf inactive | AlphaScreen intf2 inactive
O=C(c1ccncc1)N1CCN(Cc2ccccc2[N+](=O)[O-])CC1	MITF primary 78 | MITF inh conf 74 | AS interf DR inactive | AlphaScreen intf2 inactive
O=C1CCCc2oc3c(cc(NS(=O)(=O)c4ccccc4)c4ccccc43)c21	none
COc1ccc(C(=O)C2CCN(C(=S)NCC3CCCO3)CC2)cc1 (centres undefined)	MITF primary 85 | MITF inh conf inactive | AlphaScreen intf2 inactive
Cc1ccccc1CN1CCN(S(=O)(=O)c2ccc([N+](=O)[O-])cc2)CC1	MITF primary 71 | MITF inh conf inactive | AlphaScreen intf2 inactive
O=C(c1ccc(F)cc1)N1CCN(Cc2ccccc2C(F)(F)F)CC1	MITF primary 65 | MITF inh conf inactive | AlphaScreen intf2 inactive
CCOC(=O)c1cc(-c2ccccc2)sc1NC(=O)CSc1cccc[n+]1[O-]	none
COCCNC(=O)c1ccc(C)cc1Cl	none
COc1cc(CN2CCN(C(=O)c3ccc(F)cc3)CC2)cc(OC)c1O	MITF primary 53 | MITF inh conf inactive | AlphaScreen intf2 inactive
O=C(O)CCC(=O)Nc1ccc2c(c1)-c1cc(NC(=O)CCC(=O)O)ccc1C2	none
CC(C)[C@@H]1NC(=O)[C@H]2CN(C(=O)NCc3ccccc3)CCN2C1=O	MITF primary 80.5 | MITF inh conf 70.1 | AS interf DR inactive | AlphaScreen intf2 inactive
COc1cccc(CN2CCN(Cc3ccc(F)cc3)CC2)c1OC	MITF primary 79.7 | MITF inh conf inactive | AlphaScreen intf2 inactive
COc1ccc(S(=O)(=O)Nc2ccc(S(=O)(=O)Nc3ccccc3C)cc2)cc1	none
COc1cccc(CN2CCN(CC3CC=CCC3)CC2)c1OC (centres undefined)	MITF primary 81 | MITF inh conf inactive | AlphaScreen intf2 inactive
COC(=O)c1c(NC(=O)/C=C/C(=O)O)sc2c1CCN(C(C)=O)C2	MITF primary 83 | MITF inh conf inactive | AlphaScreen intf2 inactive
CCCc1ccc(-c2ccc(C(=O)Oc3ccc(F)cc3)cc2)nc1	none
COC(=O)c1c(NC(C)=O)c2c(C)c(C)sc2n1Cc1cccc(OC)c1	none
COc1ccc(C(=O)COc2ccc3oc(C)c(C(=O)OC(C)C)c3c2)cc1	none
CN(C)C(=O)N1CCC(C(=O)NCc2cccnc2)CC1	none
Cc1cc(N2C(=O)C3C4C=CC(C4)C3C2=O)n[nH]1 (centres undefined)	none
OCCNc1ccnc(Nc2nccc3ccccc23)n1	MITF primary 70.7 | MITF inh conf inactive | AlphaScreen intf2 37.2
